# According to PubChem BioAssay (EPA / NIEHS):
# The source made the active and inactive calls. The calls were made as follows: active = hit-call score of the fitted dose curve at least 0.9, where 1 is the maximum; inactive = score below 0.9.
# Assays:
# Conditions in all cases: mRNA level, 48 h; actives raise or lower the signal
# MYC, MYC (gene 4609) = experiment: LTEA_HepaRG_MYC: Life Technologies and Expression Analysis (LTEA) Assay for MYC using HepaRG (AID 2283518)
# Summary of the method: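 MYC transcript changes, up or down relative to 0.5% DMSO, from TaqMan qRT-PCR normalized to three housekeeping genes. Human HepaRG cultures received chemicals for 48 h at eight half-log concentrations up to 100 uM, in duplicate.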
# [1] = read-out: matrix metalloproteinase-3 (MMP3), MMP3 (gene 4314); experiment: LTEA_HepaRG_MMP3: Life Technologies and Expression Analysis (LTEA) Assay for matrix metalloproteinase-3 (MMP3) using HepaRG (AID 2283519)
# Summary of the method: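 qRT-PCR read-out of MMP3 mRNA (normalised to three housekeeping genes) in HepaRG liver cells after 48 h chemical exposure; 8-point half-log series, top 100 uM, 0.5% DMSO vehicle. Bidirectional curve fitting against DMSO baseline.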
# [2] = read-out: Paternally Expressed 10 (PEG10), PEG10 (gene 23089); experiment: LTEA_HepaRG_PEG10: Life Technologies and Expression Analysis (LTEA) Assay for Paternally Expressed 10 (PEG10) using HepaRG (AID 2283520);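 as to AC50: differentiated HepaRG human liver cells in serum-free induction medium with 0.5% DMSO; PEG10 transcript by qRT-PCR normalised to ACTB GAPDH and POLR2A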
# Summary of the method: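 After 48 h exposure of differentiated HepaRG cells (0.5% DMSO vehicle, eight concentrations up to 100 uM, duplicates), PEG10 mRNA was measured by TaqMan qRT-PCR. Values were normalised to endogenous control genes and analysed bidirectionally against vehicle.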
# [3] = read-out: Protein phosphatase 2A (PPP2R4), PTPA (gene 5524); experiment: LTEA_HepaRG_PPP2R4: Life Technologies and Expression Analysis (LTEA) Assay for Protein phosphatase 2A (PPP2R4) using HepaRG (AID 2283522)
# Summary of the method: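 Using HepaRG cultures maintained in 0.5% DMSO, chemicals are tested 48 h at up to 100 uM in duplicate. Induction or suppression of PPP2R4 mRNA, measured by qRT-PCR, is fitted bidirectionally against the vehicle baseline.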
# [4] = read-out: Phosphatase and tensin (PTEN), PTEN (gene 5728); experiment: LTEA_HepaRG_PTEN: Life Technologies and Expression Analysis (LTEA) Assay for Phosphatase and tensin (PTEN) using HepaRG (AID 2283523)
# Summary of the method: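 HepaRG, 48 h exposure, 8-pt half-log series from 100 uM top, 0.5% DMSO vehicle, duplicates. Readout: Fluidigm qRT-PCR of PTEN transcript; housekeeping normalization (ACTB, GAPDH, POLR2A). Gain or loss fitted relative to DMSO baseline.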
# [5] = read-out: solute carrier (SLC22A1), SLC22A1 (gene 6580); experiment: LTEA_HepaRG_SLC22A1: Life Technologies and Expression Analysis (LTEA) Assay for solute carrier (SLC22A1) using HepaRG (AID 2283524);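 as to AC50: differentiated human HepaRG liver cells in serum-free induction medium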
# Summary of the method: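 qRT-PCR readout (TaqMan, Fluidigm arrays) of SLC22A1 transcript, normalized to three housekeeping genes; bidirectional curve fit relative to 0.5% DMSO vehicle. Differentiated human HepaRG cells, 48 h chemical exposure, top concentration 100 uM, half-log steps, eight points.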
# [6] = read-out: Pyruvate Dehydrogenase Kinase 4 (PDK4), PDK4 (gene 5166); experiment: LTEA_HepaRG_PDK4: Life Technologies and Expression Analysis (LTEA) Assay for Pyruvate Dehydrogenase Kinase 4 (PDK4) using HepaRG (AID 2283525)
# Summary of the method: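 HepaRG (human liver line), 48 h chemical exposure, 8-pt half-log CRC top 100 uM, 0.5% DMSO vehicle, duplicates. Readout: TaqMan qRT-PCR of PDK4 mRNA, housekeeping-normalized; gain/loss fit relative to DMSO baseline.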
# [7] = read-out: NAD(P)H dehydrogenase [quinone] 1 (NQO1), NQO1 (gene 1728); experiment: LTEA_HepaRG_NQO1: Life Technologies and Expression Analysis (LTEA) Assay for NAD(P)H dehydrogenase [quinone] 1 (NQO1) using HepaRG (AID 2283526)
# Summary of the method: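 In this assay, gene expression is read by qRT-PCR after 48 h exposure of HepaRG cells to eight concentrations (max 100 uM, half-log) in 0.5% DMSO. Each chemical runs in duplicate, and activity is scored relative to vehicle.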
# [8] = read-out: Nuclear factor erythroid 2-related factor 2 (Homo sapiens) (UniProt Q16236); experiment: LTEA_HepaRG_NFE2L2: Life Technologies and Expression Analysis (LTEA) Assay for Nuclear factor erythroid 2-related factor 2 (NFE2L2) Transcription Factor using HepaRG (AID 2283527);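 as to outcome: TaqMan qRT-PCR transcript level normalised to ACTB GAPDH and POLR2A housekeeping genes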
# Summary of the method: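 HepaRG, 48 h dosing, 8-pt half-log series from 100 uM in 0.5% DMSO, duplicates. Read-out: NFE2L2 mRNA by qRT-PCR (ACTB/GAPDH/POLR2A normalization). Bidirectional curve fit vs DMSO baseline.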
# [9] = read-out: succinate dehydrogenase complex iron sulfur subunit B (SDHB), SDHB (gene 6390); experiment: LTEA_HepaRG_SDHB: Life Technologies and Expression Analysis (LTEA) Assay for succinate dehydrogenase complex iron sulfur subunit B (SDHB) using HepaRG (AID 2283528)
# Summary of the method: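 HepaRG, 48 h exposure, 8-pt half-log series from 100 uM in 0.5% DMSO, duplicates. Readout: SDHB mRNA by Fluidigm qRT-PCR vs housekeeping genes; bidirectional fit relative to DMSO.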
# [10] = read-out: solute carrier (SLCO1B1), SLCO1B1 (gene 10599); experiment: LTEA_HepaRG_SLCO1B1: Life Technologies and Expression Analysis (LTEA) Assay for solute carrier (SLCO1B1) using HepaRG (AID 2283530)
# Summary of the method: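 SLCO1B1 transcript levels were quantified by TaqMan qRT-PCR using three housekeeping genes for normalization. This followed 48 h chemical exposure (100 uM top, half-log, 8 points, 0.5% DMSO) of HepaRG liver cells, with gain or loss fitted relative to DMSO.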
# [11] = read-out: sulfotransferase 2A1 (SULT2A1), SULT2A1 (gene 6822); experiment: LTEA_HepaRG_SULT2A1: Life Technologies and Expression Analysis (LTEA) Assay for sulfotransferase 2A1 (SULT2A1) using HepaRG (AID 2283531)
# Summary of the method: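 Expression change of SULT2A1, by qRT-PCR with three housekeeping-gene normalization, was scored bidirectionally versus DMSO. Cells: differentiated HepaRG, dosed in duplicate for 48 h across 8 points, highest 100 µM, half-log dilution, 0.5% DMSO.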
# [12] = read-out: Transforming Growth Factor (TGFA), TGFA (gene 7039); experiment: LTEA_HepaRG_TGFA: Life Technologies and Expression Analysis (LTEA) Assay for Transforming Growth Factor (TGFA) using HepaRG (AID 2283532)
# Summary of the method: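 qRT-PCR read-out of TGFA transcript, normalized to three housekeeping genes, fitted bidirectionally against 0.5% DMSO baseline. Human HepaRG cultures received chemicals for 48 h at eight half-log concentrations, top 100 uM.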
# [13] = read-out: Tumor necrosis factor receptor 1 (TNFRSF1A), TNFRSF1A (gene 7132); experiment: LTEA_HepaRG_TNFRSF1A: Life Technologies and Expression Analysis (LTEA) Assay for Tumor necrosis factor receptor 1 (TNFRSF1A) using HepaRG (AID 2283535)
# Summary of the method: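 mRNA measured by qRT-PCR (TaqMan, Fluidigm arrays) against ACTB/GAPDH/POLR2A housekeepers after 48 h chemical exposure of HepaRG cells. Top concentration 100 uM, half-log 8-point series, duplicates; vehicle 0.5% DMSO, both fit directions.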
# [14] = read-out: Thyroid Hormone Responsive (THRSP), THRSP (gene 7069); experiment: LTEA_HepaRG_THRSP: Life Technologies and Expression Analysis (LTEA) Assay for Thyroid Hormone Responsive (THRSP) using HepaRG (AID 2283536)
# Summary of the method: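 qRT-PCR read-out (Fluidigm TaqMan), housekeeping-normalized (ACTB/GAPDH/POLR2A). HepaRG, 48 h chemical exposure, 8-pt half-log series from 100 uM in 0.5% DMSO, duplicates. Bidirectional curve fit vs 0.5% DMSO baseline.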
# [15] = read-out: Cellular tumor antigen p53 (Homo sapiens) (UniProt P04637); experiment: LTEA_HepaRG_TP53: Life Technologies and Expression Analysis (LTEA) Assay for Tumor Protein P53 (TP53) using HepaRG (AID 2283537)
# Summary of the method: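 HepaRG, 48 h exposure, top 100 uM, half-log 8-point, 0.5% DMSO vehicle, duplicates. Read: TP53 mRNA by TaqMan qRT-PCR, normalised to ACTB/GAPDH/POLR2A; bidirectional fit vs DMSO.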
# [16] = read-out: Signal transducer and activator of transcription 3 (Homo sapiens) (UniProt P40763); experiment: LTEA_HepaRG_STAT3: Life Technologies and Expression Analysis (LTEA) Assay for Signal transducer and activator of transcription (STAT3) using HepaRG (AID 2283529)
# Summary of the method: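 HepaRG, 48 h exposure, 8-pt half-log series (top 100 uM), 0.5% DMSO vehicle, duplicates. Readout: STAT3 transcript by Fluidigm qRT-PCR, housekeeping-normalized; bidirectional fit vs DMSO baseline.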
# [17] = read-out: Transforming Growth Factor (TGFB1), TGFB1 (gene 7040); experiment: LTEA_HepaRG_TGFB1: Life Technologies and Expression Analysis (LTEA) Assay for Transforming Growth Factor (TGFB1) Transporter using HepaRG (AID 2283533)
# Summary of the method: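 TGFB1 transcript measured by qRT-PCR with normalisation to three housekeeping genes (ACTB, GAPDH, POLR2A); human HepaRG line treated in duplicate for 48 hr with an 8-point series topping at 100 uM, 0.5% DMSO vehicle, bidirectionally fitted.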
# TIMP1, TIMP1 (gene 7076) = experiment: LTEA_HepaRG_TIMP1: Life Technologies and Expression Analysis (LTEA) Assay for TIMP1 using HepaRG (AID 2283534)
# Summary of the method: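 Bidirectional change in TIMP1 transcript versus 0.5% DMSO, measured by TaqMan qRT-PCR with three housekeeping genes for normalization. HepaRG human liver cells dosed 48 h in duplicate, top concentration 100 uM with half-log dilutions.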
# Chain of Nuclear factor erythroid 2-related factor 2 (Homo sapiens) (Q16236 whole entry, looked up): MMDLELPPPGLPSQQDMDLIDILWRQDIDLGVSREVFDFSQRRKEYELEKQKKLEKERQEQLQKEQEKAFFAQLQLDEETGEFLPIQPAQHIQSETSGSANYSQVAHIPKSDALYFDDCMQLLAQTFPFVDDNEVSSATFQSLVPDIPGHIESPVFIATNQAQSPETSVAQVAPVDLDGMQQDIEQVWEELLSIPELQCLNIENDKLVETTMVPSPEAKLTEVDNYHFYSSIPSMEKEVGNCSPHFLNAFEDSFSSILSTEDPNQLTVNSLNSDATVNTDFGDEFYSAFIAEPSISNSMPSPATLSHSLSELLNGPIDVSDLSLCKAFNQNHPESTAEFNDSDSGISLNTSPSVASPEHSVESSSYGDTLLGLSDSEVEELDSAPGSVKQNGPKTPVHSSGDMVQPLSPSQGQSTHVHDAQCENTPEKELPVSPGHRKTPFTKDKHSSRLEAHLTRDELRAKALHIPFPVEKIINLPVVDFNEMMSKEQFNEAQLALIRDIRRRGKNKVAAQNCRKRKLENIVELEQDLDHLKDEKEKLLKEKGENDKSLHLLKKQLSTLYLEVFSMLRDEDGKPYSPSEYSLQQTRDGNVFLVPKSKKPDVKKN
# Chain of Cellular tumor antigen p53 (Homo sapiens) (P04637 whole entry, looked up): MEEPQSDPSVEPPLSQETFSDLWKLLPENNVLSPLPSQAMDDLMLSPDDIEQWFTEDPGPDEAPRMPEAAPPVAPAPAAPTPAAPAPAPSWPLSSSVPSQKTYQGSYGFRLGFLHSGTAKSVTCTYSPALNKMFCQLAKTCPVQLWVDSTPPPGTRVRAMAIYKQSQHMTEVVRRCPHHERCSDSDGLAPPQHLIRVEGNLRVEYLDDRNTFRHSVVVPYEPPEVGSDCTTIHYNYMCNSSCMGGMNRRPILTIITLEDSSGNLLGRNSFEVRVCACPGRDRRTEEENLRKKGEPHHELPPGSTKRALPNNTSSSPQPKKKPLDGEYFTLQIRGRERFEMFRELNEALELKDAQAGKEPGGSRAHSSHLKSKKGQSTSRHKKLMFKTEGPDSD
# Chain of Signal transducer and activator of transcription 3 (Homo sapiens) (P40763 whole entry, looked up): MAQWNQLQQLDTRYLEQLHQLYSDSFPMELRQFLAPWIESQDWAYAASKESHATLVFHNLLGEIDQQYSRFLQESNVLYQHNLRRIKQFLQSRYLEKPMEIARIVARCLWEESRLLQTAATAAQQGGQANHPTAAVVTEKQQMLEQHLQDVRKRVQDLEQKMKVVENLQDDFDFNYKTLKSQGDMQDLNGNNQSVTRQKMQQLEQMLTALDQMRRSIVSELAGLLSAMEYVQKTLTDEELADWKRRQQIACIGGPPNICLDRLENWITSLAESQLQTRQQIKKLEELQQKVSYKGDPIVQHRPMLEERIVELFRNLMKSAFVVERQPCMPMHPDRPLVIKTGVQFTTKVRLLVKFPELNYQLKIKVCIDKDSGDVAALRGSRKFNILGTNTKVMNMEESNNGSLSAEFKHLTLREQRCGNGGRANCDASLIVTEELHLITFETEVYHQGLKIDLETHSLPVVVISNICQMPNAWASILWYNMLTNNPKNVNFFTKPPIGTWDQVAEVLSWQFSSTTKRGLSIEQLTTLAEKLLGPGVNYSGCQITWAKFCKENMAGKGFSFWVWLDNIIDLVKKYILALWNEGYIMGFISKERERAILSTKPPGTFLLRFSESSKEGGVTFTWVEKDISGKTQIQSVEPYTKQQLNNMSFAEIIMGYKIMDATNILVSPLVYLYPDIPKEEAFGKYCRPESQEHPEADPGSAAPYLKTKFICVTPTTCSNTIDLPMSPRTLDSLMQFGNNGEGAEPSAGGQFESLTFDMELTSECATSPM
structure (smiles),measurement,setting,value
CCCCCCCCC(=O)O,outcome,"MYC, MYC (gene 4609)",inactive
same,outcome,[1],inactive
same,outcome,[2],inactive
same,outcome,[3],inactive
same,outcome,[4],inactive
same,outcome,[5],inactive
same,outcome,[6],inactive
same,outcome,[7],inactive
same,outcome,[8],inactive
same,outcome,[9],inactive
same,outcome,[10],inactive
same,outcome,[11],inactive
same,outcome,[12],inactive
same,outcome,[13],inactive
same,outcome,[14],inactive
same,outcome,[15],inactive
OC1CCC(C2CCCCC2)CC1 (stereo unspecified),outcome,"MYC, MYC (gene 4609)",inactive
same,outcome,[1],inactive
same,outcome,[2],inactive
same,outcome,[3],inactive
same,outcome,[4],inactive
same,outcome,[5],inactive
same,outcome,[6],inactive
same,outcome,[7],inactive
same,outcome,[8],inactive
same,outcome,[9],inactive
same,outcome,[10],inactive
same,outcome,[11],inactive
same,outcome,[12],inactive
same,outcome,[13],inactive
same,outcome,[14],inactive
same,outcome,[15],inactive
CCN(CC)CCNc1ccc(CNC=O)c2sc3ccc(OC)cc3c(=O)c12,outcome,"MYC, MYC (gene 4609)",inactive
same,AC50,[1],86.4 µM (active)
same,AC50,[2],62 µM (active)
same,AC50,[3],50 µM (active)
same,AC50,[4],50 µM (active)
same,AC50,[5],13.9 µM (active)
same,AC50,[6],44.3 µM (active)
same,outcome,[7],inactive
same,AC50,[8],87 µM (active)
same,outcome,[9],inactive
same,AC50,[16],83.4 µM (active)
same,outcome,[10],inactive
same,AC50,[11],76 µM (active)
same,AC50,[12],12.5 µM (active)
same,outcome,[17],inactive
same,outcome,"TIMP1, TIMP1 (gene 7076)",inactive
same,AC50,[13],43.5 µM (active)
same,AC50,[14],12.8 µM (active)
same,AC50,[15],16.6 µM (active)
